Our source for the growth values is PubChem BioAssay (NCI).

The panel holds about 83,000 compounds, 20% with a hit somewhere; the sample as a whole holds those more often.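 The test compound was applied at a single concentration to cells in 96-well plates for 48 hours, and percent growth was recorded.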 A number with no mark means an inactive call. Calls of active or inactive are those of the source. Rule for the calls: active = growth percent below 10; inactive = the rest.

Test in all cases: NCI-60 one-dose screen, 48 h (100 = growth as untreated, 0 = no growth, -100 = all killed)
The test system of one experiment is RPMI-8226 leukemia. The note with it: 10 µM unless noted.
The next experiment has as its system OVCAR-8 ovarian. The note with it: 10 µM unless noted.
For the next experiment, the system named is OVCAR-5 ovarian. The note with it: 10 µM unless noted.
The test system of a further experiment is OVCAR-4 ovarian. Conditions: 10 µM unless noted.
The subject of another experiment is SK-OV-3 ovarian. The note with it: 10 µM unless noted.
A further experiment relates to IGROV1 ovarian. Conditions: 10 µM unless noted.
The subject of the next experiment is OVCAR-3 ovarian. The note with it: 10 µM unless noted.
For a further experiment, the system named is HS 578T breast. The note with it: 10 µM unless noted.
The next experiment relates to NCI/ADR-RES ovarian. Conditions: 10 µM unless noted.
A further experiment deals with T-47D breast. The note with it: 10 µM unless noted.
Another experiment concerns BT-549 breast. Conditions: 10 µM unless noted.
The test system of another experiment is MDA-MB-435 melanoma. Conditions: 10 µM unless noted.
A further experiment relates to SW-620 colon. The note with it: 10 µM unless noted.
Another experiment has as its system MCF7 breast. Conditions: 10 µM.
Another experiment has as its system HCT-116 colon. The note with it: 10 µM unless noted.
The next experiment has as its system HCC-2998 colon. The note with it: 10 µM unless noted.
The subject of the next experiment is KM12 colon. The note with it: 10 µM unless noted.

As to `CCC(C)(C)C(=O)O[C@H]1C[C@@H](C)C=C2C=C[C@H](C)[C@H](CC[C@@H]3CC=CC(=O)O3)[C@H]21`, the growth in the experiment with RPMI-8226 leukemia was -16.7% (active); in the experiment on OVCAR-8 ovarian, 61.6%; with OVCAR-5 ovarian, 142%; in the experiment on OVCAR-4 ovarian, 106%; in the experiment with SK-OV-3 ovarian it was 115%; in the experiment with IGROV1 ovarian, 97.2%. For the same molecule, the growth in the experiment on OVCAR-3 ovarian was 51.2%; with HS 578T breast it was 94.6%; with NCI/ADR-RES ovarian it was 90.6%; in the experiment on T-47D breast, 80.8%; in the experiment on BT-549 breast, 95.9%; in the experiment with MDA-MB-435 melanoma it was 60.3%. In addition, the growth with SW-620 colon was 17.7%; in the experiment with MCF7 breast, 36.8%; with HCT-116 colon, -5.88% (active); in the experiment with HCC-2998 colon, 88.8%; in the experiment with KM12 colon it was 87.5%.

`OC(CNC1CCCCC1)Cn1c2ccc(I)cc2c2cc(I)ccc21` (stereo not drawn): the growth is 52.2% in the experiment with RPMI-8226 leukemia; 70.9% in the experiment with OVCAR-8 ovarian; 82.9% with OVCAR-5 ovarian; 77% with OVCAR-4 ovarian; 91.6% in the experiment with SK-OV-3 ovarian; 70.8% in the experiment on IGROV1 ovarian. The growth with OVCAR-3 ovarian was 65.7%; in the experiment with HS 578T breast, 79.6%; in the experiment on NCI/ADR-RES ovarian, 62.8%; in the experiment with T-47D breast, 81.3%; in the experiment on BT-549 breast, 85.9%; in the experiment on MDA-MB-435 melanoma it was 66.9%. Further, the growth in the experiment with SW-620 colon was 79.5%; with MCF7 breast, 69.9%; in the experiment with HCT-116 colon it was 65.2%; in the experiment with HCC-2998 colon it was 94.3%; in the experiment on KM12 colon, 74.5%.

With `CN(C)c1ccc(N=Cc2ccc(N3CCOCC3)cc2)cc1`, the growth in the experiment with RPMI-8226 leukemia is 47.5%; in the experiment on OVCAR-8 ovarian, 62.7%; with OVCAR-5 ovarian, 111%; in the experiment with OVCAR-4 ovarian, 19.1%; in the experiment with SK-OV-3 ovarian it was 94.7%; with IGROV1 ovarian, 117%. Besides, the growth in the experiment with OVCAR-3 ovarian is -4.05% (active); in the experiment on HS 578T breast it was 107%; in the experiment with NCI/ADR-RES ovarian, 83.1%; in the experiment with T-47D breast, 94.4%; in the experiment with BT-549 breast it was 95.1%; with MDA-MB-435 melanoma it was 74.1%. For the same molecule, the growth was 44.2% in the experiment on SW-620 colon; 39% in the experiment with MCF7 breast; 67.6% in the experiment on HCT-116 colon; 54.2% with HCC-2998 colon; 59.5% with KM12 colon.

`CCOC(=O)c1cnc2c(C)cccc2c1Nc1ccc(C(C)=O)cc1`: the growth is -34.2% (active) in the experiment with RPMI-8226 leukemia; 35% with OVCAR-8 ovarian; 45% with OVCAR-5 ovarian; 16.2% in the experiment on OVCAR-4 ovarian; 68.2% in the experiment with SK-OV-3 ovarian; 2.45% (active) with IGROV1 ovarian. The growth was -8.93% (active) with OVCAR-3 ovarian; 25.6% with HS 578T breast; 25.1% with NCI/ADR-RES ovarian; -18.4% (active) in the experiment with T-47D breast; 61.5% in the experiment on BT-549 breast; -63.8% (active) in the experiment on MDA-MB-435 melanoma. The growth in the experiment with SW-620 colon is -62.2% (active); in the experiment on MCF7 breast, -39.7% (active); in the experiment on HCT-116 colon, 1.75% (active); with HCC-2998 colon it was -91% (active); with KM12 colon it was -34.7% (active).

Regarding `CCOc1cc2c(cc1OCC)C(c1cc(C)c(O)c(C)c1)NCC2` (stereo not drawn), the growth is 77.5% in the experiment on RPMI-8226 leukemia; 92.2% with OVCAR-8 ovarian; 97.6% in the experiment on OVCAR-5 ovarian; 95.9% with OVCAR-4 ovarian; 101% with SK-OV-3 ovarian; 101% in the experiment with IGROV1 ovarian. Besides, the growth in the experiment on OVCAR-3 ovarian is 101%; with HS 578T breast, 107%; in the experiment with NCI/ADR-RES ovarian, 84.4%; in the experiment on T-47D breast it was 91.6%; in the experiment with BT-549 breast, 107%; in the experiment on MDA-MB-435 melanoma, 97.5%. The growth in the experiment with SW-620 colon was 100%; with MCF7 breast, 89.1%; in the experiment with HCT-116 colon, 94.2%; in the experiment with HCC-2998 colon it was 103%; in the experiment with KM12 colon it was 103%.

In the case of `COc1ccc(Cn2c(Br)c3c(c2Br)-c2nc(N)sc2CC3)cc1`, the growth in the experiment with RPMI-8226 leukemia was 27.3%; with OVCAR-8 ovarian it was 41%; in the experiment with OVCAR-5 ovarian, 91.4%; with OVCAR-4 ovarian it was 47.8%; with SK-OV-3 ovarian it was 24%; with IGROV1 ovarian, 34.7%. The growth with OVCAR-3 ovarian was 7.35% (active); in the experiment with HS 578T breast, 34.1%; in the experiment on NCI/ADR-RES ovarian, 18.5%; with T-47D breast, 50.4%; in the experiment with BT-549 breast, 51.4%; with MDA-MB-435 melanoma, -40.6% (active). The growth with SW-620 colon was 16%; in the experiment on MCF7 breast, 17.7%; in the experiment with HCT-116 colon, 17.8%; in the experiment on HCC-2998 colon, 66.9%; with KM12 colon, 29.6%.

Turning to `Nc1ccc(-c2nc3cc(Oc4ccc(Oc5ccc6[nH]c(-c7ccc(N)cc7)nc6c5)cc4)ccc3[nH]2)cc1`, the growth in the experiment on RPMI-8226 leukemia is 101%; in the experiment on OVCAR-8 ovarian it was 91.3%; with OVCAR-5 ovarian, 113%; with OVCAR-4 ovarian it was 114%; with SK-OV-3 ovarian, 98.7%; with IGROV1 ovarian, 120%. Further, the growth with OVCAR-3 ovarian is 122%; in the experiment with HS 578T breast it was 108%; in the experiment on NCI/ADR-RES ovarian, 103%; in the experiment with T-47D breast it was 77.3%; in the experiment on BT-549 breast it was 105%; in the experiment on MDA-MB-435 melanoma, 109%. For the same molecule, the growth is 98.4% in the experiment on SW-620 colon; 85.1% in the experiment with MCF7 breast; 97% with HCT-116 colon; 106% in the experiment with HCC-2998 colon; 104% with KM12 colon.

Take `COC(=O)C1(C)COP(=O)(Nc2ccc(OC)cc2)OC1` (stereo not drawn): the growth in the experiment on RPMI-8226 leukemia was 97.7%; in the experiment on OVCAR-8 ovarian, 101%; with OVCAR-5 ovarian, 108%; in the experiment on OVCAR-4 ovarian, 108%; with SK-OV-3 ovarian, 108%; in the experiment on IGROV1 ovarian it was 108%. Also, the growth is 107% in the experiment on OVCAR-3 ovarian; 106% with HS 578T breast; 99.5% with NCI/ADR-RES ovarian; 93.1% with T-47D breast; 98.4% in the experiment with BT-549 breast; 105% in the experiment on MDA-MB-435 melanoma. For the same molecule, the growth is 108% in the experiment on SW-620 colon; 99.5% in the experiment on MCF7 breast; 95.3% in the experiment on HCT-116 colon; 94.1% with HCC-2998 colon; 103% in the experiment on KM12 colon.

Consider `O=C(NCCCN1CCC(N2CCCCC2)CC1)C1=Cc2cc(Br)ccc2OC1`, for which the growth is 30.3% with RPMI-8226 leukemia; 19% in the experiment on OVCAR-8 ovarian; 77% with OVCAR-5 ovarian; 45.5% in the experiment with OVCAR-4 ovarian; 86.4% with SK-OV-3 ovarian; 33.3% in the experiment on IGROV1 ovarian. In addition, the growth was 48.6% in the experiment on OVCAR-3 ovarian; 55.8% in the experiment on HS 578T breast; 38.9% with NCI/ADR-RES ovarian; 44.8% with T-47D breast; 90% in the experiment on BT-549 breast; 51.3% in the experiment on MDA-MB-435 melanoma. For the same molecule, the growth is 56.2% with SW-620 colon; 25.5% with MCF7 breast; 37% in the experiment with HCT-116 colon; 20.4% in the experiment with HCC-2998 colon; 12.4% in the experiment with KM12 colon.
